According to PubChem BioAssay (NCATS):
Where “and” joins values, the source holds several entries; their conditions need not be identical. Equal values may be shown once. Results filed as inconclusive are left out. A structure can be active in one record and inactive in another. Calls of active or inactive are those of the source. Unless noted, calls follow the shape of the dose curve; as a rule, active = well fitted curve in the direction sought with a large enough effect; inconclusive = small, poorly fitted or top-dose-only effect, or another doubt; inactive = no such curve, though single readings can be large; an effect the other way counts as inactive or inconclusive.

Experiments:
[1] = molecular target: Cytochrome P450 1A2 (Homo sapiens) (UniProt P05177); assay: p450-cyp1a2 (AID 410; calls by dose curve; also: potency is read from the fitted curve at half-maximal effect;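 as to activity change, negative = inhibition: -100% = full effect of reference inhibitor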)
Chain of Cytochrome P450 1A2 (Homo sapiens) (P05177 whole entry, looked up): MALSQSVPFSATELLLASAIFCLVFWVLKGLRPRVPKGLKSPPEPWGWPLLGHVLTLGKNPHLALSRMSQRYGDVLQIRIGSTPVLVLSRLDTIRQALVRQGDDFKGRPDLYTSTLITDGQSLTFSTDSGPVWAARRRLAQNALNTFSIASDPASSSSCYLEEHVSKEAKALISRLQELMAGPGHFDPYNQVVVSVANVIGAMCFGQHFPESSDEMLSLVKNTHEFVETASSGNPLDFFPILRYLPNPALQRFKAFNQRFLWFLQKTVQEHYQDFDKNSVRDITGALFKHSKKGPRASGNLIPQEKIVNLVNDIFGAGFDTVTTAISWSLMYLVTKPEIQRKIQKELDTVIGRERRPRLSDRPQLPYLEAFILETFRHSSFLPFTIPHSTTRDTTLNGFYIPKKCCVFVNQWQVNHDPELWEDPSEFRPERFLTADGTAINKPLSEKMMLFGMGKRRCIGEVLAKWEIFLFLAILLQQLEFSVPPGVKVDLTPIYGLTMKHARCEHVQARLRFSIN
How it was run: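 Human CYP1A2 (20nM) demethylated Luciferin-ME at its Km (100uM) in 100mM KPO4. After 10 min compound preincubation, NADPH regeneration ran the reaction 60 min at room temperature. Luciferin was read by luminescence, normalized to 57 uM furafylline.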

[2] = NFAT Signaling Pathway (AID 444; active = well fitted curve in either direction with a large enough effect, not every such curve was filed as active;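 also: carbachol stimulus at about its EC50 of 1 µM final; % is scaled to controls: 0 for no effect and ±100 for the full control effect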); settings: Jurkat NFAT-bla M1, carbachol, beta-lactamase ratio, 5 h
How it was run: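 Jurkat cells carrying an NFAT-driven β-lactamase reporter and co-transfected muscarinic M1 receptor were treated with compound plus carbachol (1 uM final, an EC50 level) for 5 h at 37 °C. CCF4 loading followed for 1 h at RT; 460/530 nm ratio gave %activity.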

[3] = molecular target: Glucocorticoid receptor (Homo sapiens) (UniProt P04150); assay: GR-EFC Redistribution (AID 451; calls by dose curve; also: potency is read from the fitted curve at half-maximal effect); settings: CHO-K1 GR-EFC translocation, beta-gal luminescence, 2 h
Chain of Glucocorticoid receptor (Homo sapiens) (P04150 whole entry, looked up, the tested form may be a part): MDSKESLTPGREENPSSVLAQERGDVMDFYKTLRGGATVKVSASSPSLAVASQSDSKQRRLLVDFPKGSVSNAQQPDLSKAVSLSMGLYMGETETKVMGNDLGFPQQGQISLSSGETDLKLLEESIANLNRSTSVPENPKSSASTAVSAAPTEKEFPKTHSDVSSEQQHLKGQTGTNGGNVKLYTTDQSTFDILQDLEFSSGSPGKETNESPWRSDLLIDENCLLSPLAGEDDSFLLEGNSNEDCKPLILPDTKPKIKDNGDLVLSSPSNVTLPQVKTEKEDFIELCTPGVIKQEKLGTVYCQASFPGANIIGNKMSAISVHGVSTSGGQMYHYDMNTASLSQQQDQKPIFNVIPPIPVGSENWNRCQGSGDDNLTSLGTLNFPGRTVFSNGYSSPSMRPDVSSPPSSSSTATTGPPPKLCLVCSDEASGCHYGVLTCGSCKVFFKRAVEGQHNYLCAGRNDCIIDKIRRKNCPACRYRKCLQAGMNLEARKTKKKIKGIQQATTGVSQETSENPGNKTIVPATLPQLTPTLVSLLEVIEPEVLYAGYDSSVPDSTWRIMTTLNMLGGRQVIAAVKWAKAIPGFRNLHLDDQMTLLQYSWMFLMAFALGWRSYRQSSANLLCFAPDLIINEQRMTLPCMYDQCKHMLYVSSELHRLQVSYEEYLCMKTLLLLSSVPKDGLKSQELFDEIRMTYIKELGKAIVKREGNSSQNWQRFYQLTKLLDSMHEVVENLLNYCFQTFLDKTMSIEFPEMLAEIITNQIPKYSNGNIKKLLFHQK
How it was run: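 CHO-K1 cells stably expressing nuclear-localized β-gal enzyme acceptor and GR fused C-terminally to the enzyme donor fragment; ligand-driven nuclear translocation restores β-gal by complementation. Compounds titrated up to 46 uM final, 2 h at 37 °C; luminescence read.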

[4] = molecular target: Mitogen-activated protein kinase 10 (Mus musculus) (UniProt Q61831); assay: JNK3 AlphaScreen Assay (AID 530; active = well fitted curve in either direction with a large enough effect, not every such curve was filed as active;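 also: kinase came from lysate of stimulated human HepG2 cells; signal reports phosphorylation of biotinylated GST-cJun 1-79 at Ser73 with 10 µM ATP; % is scaled to controls: 0 for no effect and ±100 for the full control effect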)
How it was run: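 JNK3 came from HepG2 lysates pre-activated with IL-1beta and TNF-alpha and phosphorylated biotinylated GST-cJun (1-79) at 10 uM ATP, pH 7.6, room temperature. Compounds were titrated. AlphaScreen signal used anti-phospho-cJun (Ser73) antibody.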

[5] = molecular target: 3',5'-cyclic-AMP phosphodiesterase 4B (Homo sapiens) (UniProt Q07343); assay: qHTS Assay for Inhibitors of PDE-IV (AID 607; active = well fitted activation curve with a large enough effect in the main read-out, with a control signal flat, not every such curve was filed as active; also: % of control where 0% means no effect)
Chain of 3',5'-cyclic-AMP phosphodiesterase 4B (Homo sapiens) (Q07343 whole entry, looked up): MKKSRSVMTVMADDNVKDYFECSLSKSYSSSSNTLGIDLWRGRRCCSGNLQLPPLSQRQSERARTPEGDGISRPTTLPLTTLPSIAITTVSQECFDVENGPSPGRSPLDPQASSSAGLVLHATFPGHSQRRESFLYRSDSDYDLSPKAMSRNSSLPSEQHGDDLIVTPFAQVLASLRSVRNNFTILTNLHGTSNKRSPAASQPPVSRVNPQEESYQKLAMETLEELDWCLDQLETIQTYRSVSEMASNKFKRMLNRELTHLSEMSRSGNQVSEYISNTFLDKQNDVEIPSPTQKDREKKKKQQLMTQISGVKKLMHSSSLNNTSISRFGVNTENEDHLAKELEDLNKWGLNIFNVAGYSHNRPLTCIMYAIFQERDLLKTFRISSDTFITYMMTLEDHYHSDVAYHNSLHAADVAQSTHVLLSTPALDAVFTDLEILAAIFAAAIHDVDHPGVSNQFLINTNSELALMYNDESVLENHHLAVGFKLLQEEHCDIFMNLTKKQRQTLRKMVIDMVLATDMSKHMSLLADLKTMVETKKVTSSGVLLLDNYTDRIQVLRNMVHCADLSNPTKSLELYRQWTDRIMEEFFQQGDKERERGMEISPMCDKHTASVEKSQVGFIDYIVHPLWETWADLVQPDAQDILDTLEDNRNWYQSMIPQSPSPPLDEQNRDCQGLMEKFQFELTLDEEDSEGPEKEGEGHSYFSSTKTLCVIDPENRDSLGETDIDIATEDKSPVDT
How it was run: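 The readout is membrane depolarisation from a cAMP-sensing CNG channel, detected with a potential dye at ex 535/em 590. Cells were HEK293-derived (endogenous PDE-IV) at 1000 cells/well, titrated up to 22.9 uM final.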

[6] = molecular target: Guanine nucleotide-binding protein G(i) subunit alpha-1 (Homo sapiens) (UniProt P63096); assay: qHTS Assay for Inhibitors of RGS12 GoLoco Motif Activity (Green Fluorophore) (AID 879);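 also: 0% = labeled peptide with Gαi1 and full inhibition = labeled peptide alone without protein; negative values mean loss of peptide binding seen as reduced polarization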
How it was run: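 Fluorescence polarization assay: 50 nM Gαi1 with 10 nM FITC-labeled RGS12 GoLoco peptide in 10 mM Tris pH 7.5, 150 mM NaCl, 0.1 mM GDP, 0.05% NP40, 10 min at room temperature with compound.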

[7] = molecular target: Cytochrome P450 2C9 (Homo sapiens) (UniProt P11712); assay: qHTS Assay for Inhibitors and Substrates of Cytochrome P450 2C9 (AID 883); also: nearly all actives have a fitted effect of over 60% in size; also: potency is read from the fitted curve at half-maximal effect; as to activity change, negative = inhibition: % is scaled to controls: 0 for no effect and ±100 for the full control effect
Chain of Cytochrome P450 2C9 (Homo sapiens) (P11712 whole entry, looked up): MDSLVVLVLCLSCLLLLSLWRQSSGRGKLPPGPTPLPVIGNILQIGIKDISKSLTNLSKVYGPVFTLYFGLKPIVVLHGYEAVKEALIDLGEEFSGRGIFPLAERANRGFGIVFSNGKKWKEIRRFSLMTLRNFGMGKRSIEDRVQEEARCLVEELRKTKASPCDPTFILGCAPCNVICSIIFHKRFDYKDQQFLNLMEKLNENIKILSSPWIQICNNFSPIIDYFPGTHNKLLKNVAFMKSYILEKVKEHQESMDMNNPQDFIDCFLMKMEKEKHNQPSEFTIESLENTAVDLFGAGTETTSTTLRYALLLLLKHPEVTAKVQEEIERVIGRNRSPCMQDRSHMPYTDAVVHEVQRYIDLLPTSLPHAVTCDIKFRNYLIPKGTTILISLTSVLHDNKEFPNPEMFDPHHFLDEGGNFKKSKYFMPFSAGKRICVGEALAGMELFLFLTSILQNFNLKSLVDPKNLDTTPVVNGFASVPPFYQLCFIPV
How it was run: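 A luminogenic readout tracked human CYP2C9 (10nM) converting deoxyluciferin (100uM, at KM) in 25mM KPO4 during 60 min at 37C with regenerated NADPH. Values normalized to 57uM sulphaphenazole as complete inhibition.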

[8] = molecular target: Cytochrome P450 3A4 (Homo sapiens) (UniProt P08684); assay: qHTS Assay for Activators of Cytochrome P450 3A4 (AID 885); also: nearly all actives have a fitted effect of over 65% in size
Chain of Cytochrome P450 3A4 (Homo sapiens) (P08684 whole entry, looked up): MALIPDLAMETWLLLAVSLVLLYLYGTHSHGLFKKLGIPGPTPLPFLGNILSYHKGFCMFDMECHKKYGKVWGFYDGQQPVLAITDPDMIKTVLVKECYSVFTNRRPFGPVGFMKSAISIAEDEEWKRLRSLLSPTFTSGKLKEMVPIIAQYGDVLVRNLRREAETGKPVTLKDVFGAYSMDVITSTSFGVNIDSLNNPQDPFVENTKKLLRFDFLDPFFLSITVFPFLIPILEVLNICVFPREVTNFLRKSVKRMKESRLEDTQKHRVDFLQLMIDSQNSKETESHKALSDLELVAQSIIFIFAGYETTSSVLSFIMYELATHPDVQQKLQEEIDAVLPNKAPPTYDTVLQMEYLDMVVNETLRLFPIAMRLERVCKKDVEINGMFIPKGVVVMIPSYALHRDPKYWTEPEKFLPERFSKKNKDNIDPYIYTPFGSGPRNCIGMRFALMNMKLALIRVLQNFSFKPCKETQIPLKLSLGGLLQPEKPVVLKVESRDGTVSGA
How it was run: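 Steps: enzyme/substrate mix dispensed; compound added, 10 min RT; NADPH regeneration solution added, 60 min RT; luciferin detection buffer stops reaction; 20 min later luminescence measured.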

[9] = molecular target: Cytochrome P450 2C19 (Homo sapiens) (UniProt P33261); assay: qHTS Assay for Inhibitors and Substrates of Cytochrome P450 2C19 (AID 899); also: nearly all actives have a fitted effect of over 60% in size; also: potency is read from the fitted curve at half-maximal effect
Chain of Cytochrome P450 2C19 (Homo sapiens) (P33261 whole entry, looked up): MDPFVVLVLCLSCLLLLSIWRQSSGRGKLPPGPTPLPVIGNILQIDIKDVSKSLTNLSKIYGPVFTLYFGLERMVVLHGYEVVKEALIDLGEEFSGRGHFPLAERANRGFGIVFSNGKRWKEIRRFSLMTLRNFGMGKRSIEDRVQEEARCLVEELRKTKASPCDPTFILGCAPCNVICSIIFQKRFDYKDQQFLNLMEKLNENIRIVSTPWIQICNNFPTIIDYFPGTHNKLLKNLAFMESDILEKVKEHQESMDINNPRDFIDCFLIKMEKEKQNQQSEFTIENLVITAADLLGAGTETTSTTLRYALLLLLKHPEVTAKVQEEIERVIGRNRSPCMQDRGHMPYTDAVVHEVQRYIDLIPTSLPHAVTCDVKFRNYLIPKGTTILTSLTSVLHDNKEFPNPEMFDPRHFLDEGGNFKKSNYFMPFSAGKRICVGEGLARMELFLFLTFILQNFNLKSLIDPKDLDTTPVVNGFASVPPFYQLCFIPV
How it was run: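 NADPH-dependent conversion of Luciferin-H EGE (10uM, at KM) by 5nM enzyme in 50mM KPO4, 60 min at 37C following 10 min compound preincubation. Stopped with luciferin detection buffer; luminescence read after 20 min.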

[10] = molecular target: Pyruvate kinase (Leishmania mexicana) (UniProt Q27686); assay: qHTS Validation Assay for Inhibitors of Leishmania Mexicana Pyruvate Kinase (AID 945); also: potency is read from the fitted curve at half-maximal effect;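 as to activity change, negative = inhibition: 0% = DMSO only neutral control wells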
How it was run: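 The enzyme is a highly purified E451W mutant of LmPYK used at 0.2 nM. It converts 0.5 mM PEP and 0.1 mM ADP over 1 h at room temperature; product ATP is quantified by luciferase luminescence relative to DMSO controls.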

[11] = molecular target: Pyruvate kinase PKM (Homo sapiens) (UniProt P14618); assay: qHTS Assay for Activators of Human Muscle Pyruvate Kinase (AID 954; active = well fitted curve in the direction sought with a large enough effect, not every such curve was filed as active;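 also: 0% = uninhibited enzyme and -100% = no enzyme or full thiadiazolimine inhibition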)
How it was run: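 Reaction: 0.1 nM purified PKM2 with 0.5 mM phosphoenolpyruvate and 0.1 mM ADP, room temperature, 1 h. Readout: luciferase-based ATP luminescence after stop reagent. Activators judged against a 0.3 nM enzyme column.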

[12] = molecular target: Alpha-galactosidase A (Homo sapiens) (UniProt P06280); assay: Counterscreen for Glucocerebrosidase Inhibitors: qHTS Assay for Human alpha-Galactosidase at pH 4.5 (AID 992); also: 0% is about no effect
How it was run: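 Concentration-response curves (0.7 nM to 77 uM final) were modeled with the Hill equation to give AC50. Reactions: 2 nM enzyme, 80 uM fluorogenic alpha-galactoside, pH 4.5 citric acid buffer, 20 min, room temperature.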

[13] = molecular target: alpha-glucosidase (Oryza sativa, rice) (UniProt Q653V4); assay: Counterscreen for Glucocerebrosidase Inhibitors: qHTS Assay for Rice alpha-Glucosidase at pH 5.0 (AID 997);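 also: 0% = full activity with enzyme and -100% = basal without enzyme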
How it was run: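 Rice alpha-glucosidase (4 nM final) with 400 uM 4-methylumbelliferyl-alpha-D-glucopyranoside in citrate buffer pH 5.0, 20 min at room temperature, stopped at pH 10; fluorescence 365/440 nm, compounds 0.7 nM–77 uM, AC50 from Hill fits.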

[14] = molecular target: DNA dC->dU-editing enzyme APOBEC-3G (Homo sapiens) (UniProt Q9HC16); assay: qHTS for inhibitors of Vif-A3G interactions: Validation (AID 588379); also: potency is read from the fitted curve at half-maximal effect; as to activity change, negative = inhibition: 0% is about no effect
Chain of DNA dC->dU-editing enzyme APOBEC-3G (Homo sapiens) (Q9HC16 whole entry, looked up): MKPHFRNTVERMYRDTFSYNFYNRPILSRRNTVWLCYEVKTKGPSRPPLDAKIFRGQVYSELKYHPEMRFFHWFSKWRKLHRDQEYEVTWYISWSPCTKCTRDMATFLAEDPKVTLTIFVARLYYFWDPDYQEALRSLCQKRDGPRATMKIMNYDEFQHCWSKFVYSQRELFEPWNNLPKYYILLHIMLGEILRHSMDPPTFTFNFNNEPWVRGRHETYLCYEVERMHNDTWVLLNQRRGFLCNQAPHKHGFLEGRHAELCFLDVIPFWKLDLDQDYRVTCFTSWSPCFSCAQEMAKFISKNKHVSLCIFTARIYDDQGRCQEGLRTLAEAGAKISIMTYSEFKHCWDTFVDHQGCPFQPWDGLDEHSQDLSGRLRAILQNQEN
How it was run: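 HeLa cells stably expressing Vif and A3G-eYFP, 700 cells/well, incubated overnight at 37 deg C, then exposed to compound overnight at 37 deg C. Inhibition of Vif-mediated degradation read as increased yellow fluorescence (Ex 488/Em 500-530) by laser-scanning cytometry.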

[15] = tested on: Zika virus NS2B-NS3 protease; assay: Primary screen GU AMC qHTS for Zika virus inhibitors (AID 1347154);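 also: 0% = no-inhibitor control and -100% = no-enzyme control; nearly all actives have a fitted effect of over 70% in size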
How it was run: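 Unlinked Zika NS2B hydrophilic domain/NS3 protease domain noncovalent complex (25 nM final) in 10 mM Tris-HCl pH 8.0, 0.01% Tween 20, with AMC peptide substrate. Fluorescence (ex 340, em 450 nm) change over 15 min, room temperature; percent inhibition fitted to 4-parameter Hill equation.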

[16] = Primary qHTS for small molecule stabilizers of the endoplasmic reticulum resident proteome: Secreted ER Calcium Modulated Protein (SERCaMP) assay (AID 1508630); also: % is scaled to controls: 0 for no effect and ±100 for the full control effect
How it was run: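 GLuc-SERCaMP-expressing SH-SY5Y cells, pretreated 16 h with compound, are challenged with thapsigargin to empty ER calcium stores; after 4 h, coelenterazine is added directly to the medium and luminescence is imaged.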

[17] = molecular target: Glucocorticoid receptor (Homo sapiens) (UniProt P04150); assay: GR-GFP Redistribution (AID 450;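 active = compounds whose dose series gives a full or clear partial fitted curve of increased nuclear translocation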; also: potency is read from the fitted curve at half-maximal effect); settings: U2OS GR-GFP nuclear translocation, laser cytometry, 2 h
[18] = molecular target: Ubiquitin carboxyl-terminal hydrolase 1 (Homo sapiens) (UniProt O94782); assay: Inhibitors of USP1/UAF1: Pilot qHTS (AID 504865); also: nearly all actives have a fitted effect of over 35% in size; also: potency is read from the fitted curve at half-maximal effect
Chain of Ubiquitin carboxyl-terminal hydrolase 1 (Homo sapiens) (O94782 whole entry, looked up): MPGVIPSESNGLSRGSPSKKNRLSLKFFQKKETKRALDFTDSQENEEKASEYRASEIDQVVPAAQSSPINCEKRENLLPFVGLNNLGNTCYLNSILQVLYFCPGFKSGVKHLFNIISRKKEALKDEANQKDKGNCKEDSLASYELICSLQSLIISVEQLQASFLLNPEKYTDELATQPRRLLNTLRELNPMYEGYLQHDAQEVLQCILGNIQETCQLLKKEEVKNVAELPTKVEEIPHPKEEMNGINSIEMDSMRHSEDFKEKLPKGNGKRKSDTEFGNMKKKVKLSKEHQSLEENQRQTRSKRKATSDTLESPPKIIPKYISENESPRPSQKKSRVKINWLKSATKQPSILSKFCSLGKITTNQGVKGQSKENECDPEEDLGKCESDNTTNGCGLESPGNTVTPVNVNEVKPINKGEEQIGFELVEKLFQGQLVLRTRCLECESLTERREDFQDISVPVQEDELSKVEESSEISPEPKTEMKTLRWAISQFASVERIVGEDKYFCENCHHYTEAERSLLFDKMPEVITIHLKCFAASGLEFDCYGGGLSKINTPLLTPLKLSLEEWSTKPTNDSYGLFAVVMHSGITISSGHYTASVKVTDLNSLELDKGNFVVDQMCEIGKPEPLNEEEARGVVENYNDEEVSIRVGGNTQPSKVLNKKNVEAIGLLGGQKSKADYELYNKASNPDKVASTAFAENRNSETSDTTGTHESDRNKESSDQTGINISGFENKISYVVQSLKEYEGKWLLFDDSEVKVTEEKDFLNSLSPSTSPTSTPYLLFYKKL
How it was run: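 Deubiquitinase activity followed as kinetic rhodamine fluorescence release from 150 nM Ub-Rho. 1 nM USP1/UAF1 with compound, after 15 min room-temperature preincubation, in HEPES pH 7.8 buffer containing TCEP, EDTA, BSA and Tween-20.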

Cc1cccc(/C=C\c2ccccc2)n1
active: Potency [1] 631 nM and 398 nM | Potency [9] 0.501 µM | Potency [10] 15.8 µM
inactive and 3.98 µM (active): Potency [7]
inactive: activity change, negative = inhibition ([2]; at 38 µM (top of the series)) -3.22% | Potency [3] > 46 µM | Potency [4] | Potency [5] | outcome [6] | Potency [8] | outcome [11] | outcome [12] | outcome [13] | Potency [14] | Potency [15] | Potency [16]

CC(C)[C@@H]1C(=O)N(S(C)(=O)=O)[C@H]2CCN(C(=O)/C=C\CN3CCCCC3)[C@@H]12
inactive: Potency [1] | Potency [17] > 46 µM | Potency [3] > 46 µM | Potency [5] | Potency [18] | Potency [14] | Potency [15] | Potency [16]

O=c1[nH]c2cc(Cl)ccc2c(O)c1-c1cccc(Oc2ccccc2)c1
inactive: Potency [17] > 46 µM | Potency [3] > 46 µM | Potency [4] | Potency [18] | Potency [14] | Potency [15] | Potency [16]
active: Potency [1] 2.51 µM

CCCCCC#CCC#CCC#CCC#CCCCC(=O)O
inactive: activity change, negative = inhibition ([2]; at 17.2 µM (top of the series)) -2.11% | Potency [17] > 20.6 µM | Potency [15] | Potency [16]

CC#CCOC(=O)c1c(C)nc2sc3c(c2c1N)CC[C@@H](O)C3
active: Potency [1] 398 nM and 25.1 nM
inactive: activity change, negative = inhibition ([2]; at 38 µM (top of the series)) -25.8% | Potency [17] > 46 µM | Potency [3] > 46 µM | Potency [4] | Potency [5] | outcome [6] | Potency [7] | Potency [8] | Potency [9] | Potency [10] | outcome [11] | outcome [12] | outcome [13] | Potency [14] | Potency [15] | Potency [16]

O=C(Cc1ccccc1)Nc1nc2ccc(Cl)cc2c2nc(-c3ccco3)nn12
inactive: Potency [17] > 46 µM | Potency [3] > 46 µM | Potency [4] | Potency [5] | Potency [8] | Potency [18] | Potency [15] | Potency [16]
active: Potency [1] 0.2 µM | Potency [7] 3.16 µM | Potency [9] 1.58 µM | Potency [14] 21.1 µM

N#Cc1cc2[nH]c(=O)c(=O)[nH]c2cc1[N+](=O)[O-]
active: Potency [1] 31.6 µM
inactive: Potency [17] > 46 µM | Potency [3] > 46 µM | Potency [4] | Potency [14] | Potency [15] | Potency [16]

CCCCCCCCCCCCCCC[C@@H](O)[C@@H](N)CO
inactive: Potency [17] > 46 µM | Potency [3] > 46 µM | Potency [4] | Potency [5] | Potency [14] | Potency [15] | Potency [16]
active: Potency [1] 25.1 µM | Potency [18] 31.6 µM

c1ccc2cc(C3=NCCN3)ncc2c1
inactive: Potency [17] > 46 µM | Potency [3] > 46 µM | Potency [4] | Potency [5] | Potency [18] | Potency [14] | Potency [15] | Potency [16]
active: Potency [1] 0.501 µM

CCCCNC(=O)[C@@H]1Cc2ccccc2N1C(=O)[C@H](N)CC
active: Potency [1] 20 µM
inactive: Potency [17] > 46 µM | Potency [3] > 46 µM | Potency [4] | Potency [14] | Potency [15] | Potency [16]

C[C@H](C[C@H](N)C(=O)O)C(=O)O
inactive: Potency [17] > 46 µM | Potency [3] > 46 µM | Potency [4] | Potency [14] | Potency [15] | Potency [16]
active: Potency [1] 31.6 µM
